Several values for one entry are separate records, joined by “and”; a condition that tells them apart may be missing. Identical values can stand only once. Inconclusive results are not listed. A call without a number means that no potency is given here. Activity calls are given as the source filed them. Unless noted, the call rests on the fitted dose curve; in most records, active means well fitted curve in the direction sought with a large enough effect in the repeat runs; inconclusive means weak or mixed curves; inactive means no such curve, though single readings can be large; an effect the other way counts as inactive or inconclusive.
Experiments:
[1] = qHTS assay to test for compound auto fluorescence at 535 nm (green) in HEK293 cells (AID 720680)
[2] = qHTS assay to test for compound auto fluorescence at 460 nm (blue) in HEK293 cell free culture (AID 720681)
Method in brief: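 Test compounds were pinned into cell-free culture medium (DMEM with 10% FBS) and fluorescence was read directly at Ex/Em 405/460 nm. Signals were expressed as fluorescence equivalents of triamterene, with DMSO vehicle as control.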

[3] = qHTS assay to test for compound auto fluorescence at 535 nm (green) in HEK293 cell free culture (AID 720682)
Method in brief: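 Measurement is a direct plate read of green fluorescence (485 nm in, 535 nm out) after compound addition to serum-supplemented DMEM lacking cells, with fluorescein used to express intensities.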

[4] = qHTS assay to test for compound auto fluorescence at 590 nm (red) in HEK293 cell free culture (AID 720683)
Method in brief: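 Tox21 10K library compounds were pinned into cell-free DMEM with 10% FBS and fluorescence was read at excitation 540 nm. Activity is expressed as Rose Bengal sodium equivalency.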

[5] = qHTS assay to test for compound auto fluorescence at 590 nm (red) in HepG2 cell free culture (AID 720684)
Method in brief: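 Readout: intrinsic compound fluorescence at 590 nm emission after 540 nm excitation, scaled to Rose Bengal sodium. Matrix was cell-free MEM with 10% FBS; DMSO vehicle wells served as control.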

[6] = qHTS assay to test for compound auto fluorescence at 460 nm (blue) in HepG2 cell free culture (AID 720685)
Method in brief: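 Cell-free plates of MEM plus 10% FBS received 23 nL compound or DMSO vehicle; blue-channel (405/460 nm) intensity scored against triamterene as reference fluorophore.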

[7] = qHTS assay to test for compound auto fluorescence at 535 nm (green) in HepG2 cell free culture (AID 720686)
[8] = qHTS assay to test for compound auto fluorescence at 460 nm (blue) in HepG2 cells (AID 720687)
Method in brief: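 Cells (2,000/well in MEM with 10% FBS) attached overnight at 37 C, then were exposed to compound or DMSO for 1 hr at 37 C, 5% CO2. Fluorescence read at Ex/Em 405/460 nm, expressed as triamterene-equivalent signal.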

[9] = qHTS assay to identify small molecule antagonists of the glucocorticoid receptor (GR) signaling pathway - cell viability counter screen (AID 720693); further: nearly all actives have a fitted effect of over 55% in size; further: potency means the concentration at half of the fitted maximal effect
[10] = qHTS assay for identifying genotoxic compounds that show differential cytotoxicity against isogenic chicken DT40 cell lines with known DNA damage response pathways - wild type cell line (AID 743012); further: nearly all actives have a fitted effect of over 60% in size; further: potency means the concentration at half of the fitted maximal effect
Method in brief: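 Endpoint: CellTiter-Glo luminescence, 30 min RT. Cells: wild type DT40, 300/well. Exposure: compounds in DMSO, 40 h, 37 C/5% CO2, after ~0.5 h pre-incubation.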

[11] = qHTS assay for identifying genotoxic compounds that show differential cytotoxicity against isogenic chicken DT40 cell lines with known DNA damage response pathways - Rev3 mutant cell line (AID 743014); further: nearly all actives have a fitted effect of over 55% in size; further: potency means the concentration at half of the fitted maximal effect
[12] = qHTS assay for identifying genotoxic compounds that show differential cytotoxicity against isogenic chicken DT40 cell lines with known DNA damage response pathways - Rad54/Ku70 mutant cell line (AID 743015); further: nearly all actives have a fitted effect of over 60% in size; further: potency means the concentration at half of the fitted maximal effect
[13] = qHTS assay to identify small molecule antagonists of the androgen receptor (AR) signaling pathway - cell viability counter screen (AID 743033; further: nearly all actives have a fitted effect of over 45% in size; further: potency means the concentration at half of the fitted maximal effect)
[14] = qHTS assay to identify small molecule antagonists of the androgen receptor (AR) signaling pathway using the MDA cell line - cell viability counter screen (AID 743041; further: nearly all actives have a fitted effect of over 45% in size)
Method in brief: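 qHTS viability read-out; MDA-kb2 AR-luc; R1881-stimulated; 16 h exposure at 37C, 0% CO2; CellTiter-Fluor, 30 min; fluorescence intensity.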

[15] = target: Glucocorticoid receptor (Homo sapiens) (UniProt P04150); test: qHTS assay to identify small molecule antagonists of the glucocorticoid receptor (GR) signaling pathway (AID 720692; active means well fitted inhibition curve with a large enough effect in the signal ratio in the repeat runs, not every such curve was filed as active; the % refers to the signal ratio; further: potency means the concentration at half of the fitted maximal effect)
Method in brief: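 Tox21 10K library screened in concentration-response for blockade of dexamethasone (5 nM final)-induced GRE-bla reporter activity in HeLa cells; 18 h treatment, fluorescence read.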

[16] = target: Androgen receptor (Homo sapiens) (UniProt P10275); test: qHTS assay to identify small molecule antagonists of the androgen receptor (AR) signaling pathway (AID 743035; active means well fitted inhibition curve with a large enough effect in the signal ratio in the repeat runs, not every such curve was filed as active; the % refers to the signal ratio)
Method in brief: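 R1881 agonist challenge of a HEK293 UAS-beta-lactamase AR reporter line in the presence of compound (16 h, 37C); signal taken as FRET fluorescence after 2 h with LiveBLAzer B/G substrate at room temperature.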

[17] = target: Androgen receptor (Homo sapiens) (UniProt P10275); test: qHTS assay to identify small molecule agonists of the androgen receptor (AR) signaling pathway (AID 743036; active means well fitted activation curve with a large enough effect in the signal ratio in the repeat runs, with a control signal flat, not every such curve was filed as active; the % refers to the signal ratio)
Method in brief: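 Beta-lactamase under UAS control, stably integrated in HEK293 GripTite cells, reports receptor activation. After 16 h compound treatment, cells received FRET substrate for 2 h at room temperature before fluorescence reading.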

[18] = target: Androgen receptor (Homo sapiens) (UniProt P10275); test: qHTS assay to identify small molecule agonists of the androgen receptor (AR) signaling pathway using the MDA cell line (AID 743040; further: nearly all actives have a fitted effect of over 20% in size)
Method in brief: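 Agonist activity is measured as luciferase luminescence in human MDA-kb2 cells whose MMTV reporter responds to both AR and GR. Compounds in DMSO incubate 16 h at 37C, 0% CO2, and ONE-Glo is read after 30 min.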

[19] = target: Androgen receptor (Homo sapiens) (UniProt P10275); test: qHTS assay to identify small molecule antagonists of the androgen receptor (AR) signaling pathway using the MDA cell line (AID 743042; further: nearly all actives have a fitted effect of over 55% in size; further: potency means the concentration at half of the fitted maximal effect)
Method in brief: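 MDA-kb2 cells (human breast carcinoma, stably carrying an MMTV-luciferase reporter responsive to AR and GR) were plated at 3,000 cells/well and preincubated 5 hr at 37C, then given compound plus R1881 agonist for 16 h. ONE-Glo luminescence was read.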

Androgen receptor (Homo sapiens), sequence (P10275 whole entry, looked up): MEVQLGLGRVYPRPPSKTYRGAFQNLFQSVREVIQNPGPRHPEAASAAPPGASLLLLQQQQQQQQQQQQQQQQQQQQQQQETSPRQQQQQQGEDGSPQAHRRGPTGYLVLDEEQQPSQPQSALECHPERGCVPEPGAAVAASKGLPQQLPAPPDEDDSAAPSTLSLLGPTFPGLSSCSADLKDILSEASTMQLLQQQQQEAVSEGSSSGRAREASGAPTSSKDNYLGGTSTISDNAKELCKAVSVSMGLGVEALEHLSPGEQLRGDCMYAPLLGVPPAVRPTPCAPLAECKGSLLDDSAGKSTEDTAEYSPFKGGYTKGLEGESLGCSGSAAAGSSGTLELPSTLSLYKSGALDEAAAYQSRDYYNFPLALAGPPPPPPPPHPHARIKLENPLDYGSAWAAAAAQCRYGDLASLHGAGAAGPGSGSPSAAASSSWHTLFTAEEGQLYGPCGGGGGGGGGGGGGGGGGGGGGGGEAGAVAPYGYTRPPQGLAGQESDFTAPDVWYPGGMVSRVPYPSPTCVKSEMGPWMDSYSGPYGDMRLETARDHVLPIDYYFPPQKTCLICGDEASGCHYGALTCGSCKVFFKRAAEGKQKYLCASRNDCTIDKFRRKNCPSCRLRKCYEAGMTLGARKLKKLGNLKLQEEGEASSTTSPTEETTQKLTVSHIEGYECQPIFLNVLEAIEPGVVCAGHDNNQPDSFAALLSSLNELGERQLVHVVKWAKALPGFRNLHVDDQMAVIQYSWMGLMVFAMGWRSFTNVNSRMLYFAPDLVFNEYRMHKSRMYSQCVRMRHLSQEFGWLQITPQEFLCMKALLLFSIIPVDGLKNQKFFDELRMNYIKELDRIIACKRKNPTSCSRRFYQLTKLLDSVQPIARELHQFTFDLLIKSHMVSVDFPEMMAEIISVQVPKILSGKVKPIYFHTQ
Glucocorticoid receptor (Homo sapiens), sequence (P04150 whole entry, looked up): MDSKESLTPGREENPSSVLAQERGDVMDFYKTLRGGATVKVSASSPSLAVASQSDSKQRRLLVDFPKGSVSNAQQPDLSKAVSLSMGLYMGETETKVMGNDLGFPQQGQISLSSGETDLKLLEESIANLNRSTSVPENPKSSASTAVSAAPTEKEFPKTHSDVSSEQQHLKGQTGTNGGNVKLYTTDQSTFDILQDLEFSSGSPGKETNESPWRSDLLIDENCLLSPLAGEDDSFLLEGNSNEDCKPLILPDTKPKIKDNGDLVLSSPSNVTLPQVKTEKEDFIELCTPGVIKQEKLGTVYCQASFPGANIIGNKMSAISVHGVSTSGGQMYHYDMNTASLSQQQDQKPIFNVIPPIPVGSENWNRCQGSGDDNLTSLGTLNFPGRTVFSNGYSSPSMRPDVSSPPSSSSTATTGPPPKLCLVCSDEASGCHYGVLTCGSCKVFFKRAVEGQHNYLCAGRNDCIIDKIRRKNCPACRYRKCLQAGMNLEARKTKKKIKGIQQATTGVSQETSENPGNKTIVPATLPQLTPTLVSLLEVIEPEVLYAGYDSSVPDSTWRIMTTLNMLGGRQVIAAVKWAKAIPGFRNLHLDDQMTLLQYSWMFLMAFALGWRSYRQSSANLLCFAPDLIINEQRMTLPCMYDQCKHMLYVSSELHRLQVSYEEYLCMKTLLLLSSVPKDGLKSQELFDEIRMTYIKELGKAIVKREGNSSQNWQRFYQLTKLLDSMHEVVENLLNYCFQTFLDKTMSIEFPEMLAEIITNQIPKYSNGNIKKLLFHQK

Structure (SMILES)	outcome [1]	Potency [2]	outcome [3]	outcome [4]	outcome [5]	Potency [6]	Potency [7]	Potency [8]	Potency [9]	Potency [10]	Potency [11]	Potency [12]	Potency [13]	Potency [14]	Potency [15]	Potency [16]	Potency [17]	Potency [18]	Potency [19]
CN=C(N)NCCC[C@H](N)C(=O)O	inactive	inactive	inactive	inactive	inactive	inactive	inactive	inactive	inactive	inactive	inactive	inactive	inactive	inactive	–	–	–	–	–
O=C(N[C@H](CO)[C@H](O)c1ccc([N+](=O)[O-])cc1)C(Cl)Cl	inactive	inactive	inactive	inactive	inactive	inactive	inactive	inactive	inactive	5.96 µM (active) and 15.4 µM (active)	7.5 µM (active) and 17.2 µM (active)	8.41 µM (active) and 19.7 µM (active)	inactive	inactive	–	–	–	–	–
O=C(O)CCCC/C=C(\c1ccccc1)c1cccnc1	inactive	inactive	inactive	inactive	inactive	inactive	inactive	inactive	inactive	inactive	inactive	inactive	inactive	inactive	–	–	–	–	–
CC[C@H]1OC(=O)C[C@@H](O)[C@H](C)[C@@H](O[C@@H]2O[C@H](C)[C@@H](O[C@H]3C[C@@](C)(O)[C@@H](O)[C@H](C)O3)[C@H](N(C)C)[C@H]2O)[C@@H](CC=O)C[C@@H](C)C(=O)/C=C/C(C)=C/[C@@H]1CO[C@@H]1O[C@H](C)[C@@H](O)[C@@H](OC)[C@H]1OC	inactive	inactive	inactive	inactive	inactive	inactive	inactive	inactive	inactive	inactive	inactive	–	inactive	inactive	–	–	–	–	–
CN1[C@@H](CC(=O)c2ccccc2)CCC[C@H]1C[C@H](O)c1ccccc1	inactive	inactive	inactive	inactive	inactive	inactive	inactive	inactive	inactive	26.6 µM (active)	inactive	–	inactive	–	–	–	–	–	–
O=C1OC(O)C(C(Cl)Cl)=C1Cl (stereo not given)	inactive	inactive	inactive	inactive	inactive	inactive	inactive	inactive	–	17.8 µM (active)	1.26 µM (active)	19.9 µM (active)	22.5 µM (active)	–	25.3 µM (active)	–	–	–	–
CN(Cc1ccccc1)Cc1ccccc1	inactive	inactive	inactive	inactive	inactive	inactive	inactive	inactive	inactive	inactive	inactive	inactive	inactive	inactive	–	–	–	–	–
CC1(C)C[C@@H]1C(=O)N/C(=C\CCCCSC[C@H](N)C(=O)O)C(=O)O	inactive	inactive	inactive	inactive	inactive	inactive	inactive	inactive	inactive	inactive	inactive	inactive	inactive	inactive	–	inactive	inactive	inactive	inactive
CO[C@H](C(=O)[C@@H](O)[C@@H](C)O)C1Cc2cc3cc(O[C@H]4C[C@@H](O[C@H]5C[C@@H](O)[C@H](O)[C@@H](C)O5)[C@@H](O)[C@@H](C)O4)c(C)c(O)c3c(O)c2C(=O)[C@H]1O[C@H]1C[C@@H](O[C@H]2C[C@@H](O[C@H]3C[C@](C)(O)[C@H](O)[C@@H](C)O3)[C@H](O)[C@@H](C)O2)[C@H](O)[C@@H](C)O1 (stereo not given in full)	inactive	inactive	inactive	inactive	inactive	inactive	inactive	inactive	1.34 µM (active)	94.4 nM (active) and 47.3 nM (active)	84.1 nM (active) and 37.6 nM (active)	75 nM (active) and 33.5 nM (active)	inactive	inactive	–	–	–	inactive	473 nM (active) and 266 nM (active)
CCCCCCCCCCCCN1CCCC1=O	inactive	inactive	inactive	inactive	inactive	inactive	inactive	inactive	43.6 µM (active)	24.3 µM (active)	30.6 µM (active)	30.6 µM (active)	inactive	inactive	–	–	–	–	–
COC(=O)[C@H]1[C@H]2C[C@H]3c4[nH]c5ccccc5c4CCN3C[C@H]2CC[C@@H]1O	inactive	inactive	inactive	inactive	inactive	inactive	inactive	inactive	inactive	inactive	inactive	inactive	inactive	–	–	–	–	–	–
CCC(NC(C)C)C(O)c1ccc(O)c(O)c1 (stereo not given)	inactive	inactive	inactive	inactive	inactive	inactive	inactive	inactive	inactive	inactive	inactive	inactive	inactive	inactive	–	–	–	–	–
C=CC1=C(C(=O)O)N2C(=O)[C@@H](NC(=O)/C(=N\O)c3csc(N)n3)[C@H]2SC1 (stereo in doubt)	inactive	inactive	inactive	inactive	inactive	inactive	inactive	inactive	inactive	inactive	inactive	inactive	inactive	inactive	–	inactive	inactive	inactive	inactive
FC(F)(F)C(F)(F)C(F)(F)C(F)(F)C(F)(F)F	inactive	inactive	inactive	inactive	inactive	inactive	inactive	inactive	inactive	inactive	inactive	inactive	inactive	–	–	–	–	–	–
